Compound activity (PubChem BioAssay)
In the library only some 19% were active in any assay of this set; here they are far more common.
IL-1B inflam inh: inhibitors of inflammasome signaling (IL-1 beta secretion); THP-1 LPS/ATP IL-1B secretion, AlphaLISA, 16 h; hits give low values; activity change, % at 57.5 µM; 360,000 tested, 4.7% active; AID 743279; in the data active means activity change below about -50%; inconclusive means mostly about -30% to -49%
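THP-1 cells pretreated 1 hr with compounds (up to 57.5 uM final), then stimulated with LPS (250 ng/mL final) plus ATP (1.25 mM final); secreted IL-1B measured by AlphaLISA after 16 hr, decreased signal indicating inhibition.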
HT1080-NT tox: kills 2HG-producing HT-1080-NT fibrosarcoma cells | Potency, µM (top dose mostly 46.1 µM), for the others: top-dose activity, negative = less viability, usual class: cytotoxic | HT-1080-NT fibrosarcoma viability, CellTiter-Glo ATP luminescence, 48 h | 360,000 tested, 1.6% active | AID 686970;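 further: NT is the 2HG producing partner of a matched IDH1 knockdown line; potency means the concentration at half of the fitted maximal effect; 0% = DMSO-treated cells and -100% = media-only wells without cells; nearly all actives have a fitted effect of over 55% in size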
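750 cells/well, RPMI + 5% FBS; 2 h settle, compound pin-transfer, 48 h at 37 degrees C. CellTiter-Glo 10 min RT, luminescence. Normalized to DMSO and media-only wells.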
TDP1 cell noCPT: qHTS for Inhibitors of human tyrosyl-DNA phosphodiesterase 1 (TDP1): qHTS in cells in absence of CPT | DT40 Tdp1-/- hTDP1 cells, no CPT, ATP luminescence, 48 h | Potency, µM (series often up to 46.2 µM), without a hit: at the top dose activity change, negative = growth inhibition, actives largely listed as inhibitors | 420,000 tested, 15% active | AID 686978, 2013; further: potency means the concentration at half of the fitted maximal effect; nearly all actives have a fitted effect of over 55% in size
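Luminescent ATP content (CellTiter-Glo) served as the growth readout. Knockout chicken DT40 cells expressing human TDP1 were exposed to compounds without camptothecin for a minimum 48 hr at 37 °C.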
HT1080 IDH1KD tx: HT-1080 IDH1 knockdown cell toxicity (counter line) | HT-1080 IDH1 knockdown viability, ATP luminescence, 48 h | Potency, µM (top dose mostly 46.1 µM), for inactives: top-dose activity, negative = toxicity, hits mostly cytotoxic | 360,000 tested, 2% active | AID 686971;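 further: potency means the concentration at half of the fitted maximal effect; 0% = DMSO wells and -100% = cell-free medium wells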
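Assay cells: HT-1080 with IDH1 knockdown, 750 per well, RPMI/5% FBS. Exposure: 48 h at 37 °C following 2 h pre-incubation. Read: CellTiter-Glo luminescence; fitted concentration-response, curve class assigned.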
TDP1 cell CPT: growth inhibition of DT40 Tdp1-/-;hTDP1 cells with camptothecin (screen for TDP1 inhibitors) | AID 686979 | Potency, µM (doses to about 46.2 µM), without a hit: at the highest dose activity change, negative = growth inhibition, most hits filed as inhibitors | chicken DT40 Tdp1-/-;hTDP1 cells + 20 nM CPT, ATP luminescence, 48 h | 420,000 tested, 12% active; further: potency means the concentration at half of the fitted maximal effect; nearly all actives have a fitted effect of over 55% in size
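Chicken DT40 Tdp1-/- cells stably complemented with human TDP1 were seeded at 400 cells/well in medium containing 20 nM camptothecin, exposed to pin-transferred compounds, and grown at 37 °C for at least 48 hr. Viability was read as ATP luminescence.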
* hit, by the source's call; ? = inconclusive; . = no result shown; [ ] = dose if it differs, or a comment. Unless noted, the call rests on the fitted dose curve; in most records, active means well fitted curve in the direction sought with a large enough effect; inconclusive means small, poorly fitted or top-dose-only effect, or another doubt; inactive means no such curve, though single readings can be large; an effect the other way counts as inactive or inconclusive. Unless noted, on the % scale 0 is the no-effect control and ±100 the full control effect.

SMILES	IL-1B inflam inh	HT1080-NT tox	TDP1 cell noCPT	HT1080 IDH1KD tx	TDP1 cell CPT
N/C(Cc1cccc2ccccc12)=N\OC(=O)c1ccc2c(c1)OCO2	16	-4%	21µM*	-1%	16µM*
COc1ccc(OCC(O)CN2CCN(c3ncccn3)CC2)cc1 (centres undefined)	0	21%	-9%	12%	-5%
N[C@H](C(=O)O)c1ccc(O)cc1	.	.	-9%	.	0%
Cc1cccc(C(=O)Nc2ccc(C(=O)/C=C/c3ccncc3)cc2)c1	6	?	?	?	?
O=C(NCCS(=O)(=O)N1CCN(c2cccc(Cl)c2)CC1)c1cc(=O)c2ccccc2o1	-4	2%	2.1µM*	6%	?
Cc1ccc(S(=O)(=O)N(C)c2ccc3c(c2)C(=O)c2ccccc2-3)cc1	33	0%	?	1%	16µM*
c1ccc2cc(Sc3ncnc4c3oc3ccccc34)ccc2c1	-7	-2%	?	-1%	?
CCN1CCN(c2cc(C)c3cc(NC(=O)c4ccc(C)c(C)c4)ccc3n2)CC1	-7	-2%	18µM*	2%	?
CSc1ccc(C(=O)N2CCc3c(cnc(C)c3CNC(=O)c3cncs3)C2)cc1	.	.	?	.	0%[9.04 µM]
CC1(C)C2CCC1(CS(=O)(=O)NCc1ccc(S(N)(=O)=O)cc1)C(=O)C2 (centres undefined)	30	8%	0%	10%	1%
CC[N+](CC)(CC)CCOc1ccc(/C=C\c2ccccc2)cc1	.	.	2.1µM*	.	2.7µM*
Clc1ccccc1-c1nnc(COc2ccccc2)o1	.	.	-6%	.	-10%
CCCC[C@@H]1CNCCN1CCc1cccc2ccccc12	?	-14%	18µM*	-14%	23µM*
N/N=c1\sc2ccccc2n1-c1ccccc1	-22	9%	-6%	3%	11%
CS(=O)(=O)N(CC(=O)N/N=C/c1cc2c(cc1Br)OCO2)c1ccccc1Br	?	-2%	15µM*	-12%	?
Cc1cccc(C)c1OCC(=O)Nc1nc(-c2ccc(Br)cc2)ns1	.	.	16µM*	.	?
Cc1ccc(OCC(=O)Nc2cccc(C(=O)OCc3cc(=O)n4cc(C)sc4n3)c2)cc1	.	.	-29%	.	2%
C=CCn1c(SCC(=O)c2cc(C)n(C(C)COC)c2C)nc2sc(C)c(C)c2c1=O (centres undefined)	-2	-28%	18µM*	?	?
COC(=O)c1ccc(CN2CCCC(CNC(=O)Cc3ccc(OC)cc3)C2)cc1 (centres undefined)	17	4%	10%	-2%	-3%
CC(=O)c1ccc(N2C(=O)N(CC(=O)c3ccc(F)cc3)c3ccccc3S2(=O)=O)cc1	.	.	?	.	-23%
Cc1cccc(-n2c(SCC(=O)c3ccccc3)nnc2-c2ccc(Br)cc2)c1	.	.	18µM*	.	16µM*
COc1ccc2oc(C(=O)OCC(=O)N(C)c3c(N)n(Cc4ccccc4)c(=O)[nH]c3=O)c(C)c2c1	-3	-6%	?	0%	?
COc1cc(C(CCN2CCCCC2)c2c(OC)cc(OC)c3c(C)cc(=O)oc23)cc(OC)c1OC (centres undefined)	12	-6%	10µM*	-12%	10µM*
CCCCCCN1C[C@H](n2cc(-c3ccc(F)cc3)nn2)[C@@H](O)C[C@@H]1c1ccc(OC)cc1	-1	2%	?	-4%	?
O=C1c2cc([N+](=O)[O-])ccc2-c2cc(Cl)c(NC(=O)C(F)(F)F)cc21	11	0%	?	0%	?
SMILES	IL-1B inflam inh	HT1080-NT tox	TDP1 cell noCPT	HT1080 IDH1KD tx	TDP1 cell CPT
COc1ccc(OC)c(CN2CCC(Cc3ccccc3)CC2)c1	-7	?	16µM*	-11%	?
Cc1noc(C)c1S(=O)(=O)N(CC(=O)Nc1ccc(F)cc1F)c1ccc(C(C)C)cc1	.	.	21µM*	.	?
COc1cccc2c(Cl)c(CC=C(Cl)Cl)c(C)nc12	-50*	-7%	-29%	-4%	-29%
CCOc1cc(CNCCCN2CCOCC2)cc(Cl)c1OCC(=O)NC(C)(C)C	-24	-27%	?	-14%	?
COc1ccccc1N1CCN(Cc2ccc(C(=O)O)cc2)CC1	36	1%	-4%	2%	-3%
CC(C)CCN(Cc1ccco1)C(=O)c1cc2c(Cl)nc3ccccc3c2s1	.	.	16µM*	.	?
COc1cccc(COCCN2CCN(S(=O)(=O)c3ccc(C)cc3)CCC2=O)c1	-20	1%	?	-14%	?
COc1ccc2c(c1)CCc1c(C(=O)N3CC4(C)CC3CC(C)(C)C4)noc1-2 (centres undefined)	-22	?	?	?	16µM*
O=C(Nc1cccc(Cl)c1)Nc1nc(-c2ccc(Cl)cc2)cs1	-2	-15%	16µM*	-18%	12µM*
CCCCOC(=O)c1ccc(NC(=O)COC(=O)CN2C(=O)NC3(CCCC3)C2=O)cc1	30	5%	7%	-1%	4%
COc1cc2nc(N3CCCCC3)nc(NC(C)C)c2cc1OC	.	?	?	?	5µM*
CCOc1ccccc1CN1CCN(CC2=Cc3cc(OC)ccc3OC2)CC1CCO (centres undefined)	-6	0%	?	-4%	?
COc1ccc(N2C(=O)CC(Sc3nnc(-c4ccccc4)o3)C2=O)cc1 (centres undefined)	-29	-1%	2.9µM*	-1%	2.9µM*
CN(C)c1cccc(C(=O)NCc2ccc3c(c2)OCO3)c1	2	-11%	-19%	0%	-4%
Cn1nc(C(=O)Nc2c(-c3ccccc3)nc3sccn23)c2ccccc2c1=O	32	8%	13µM*	10%	21µM*
CCOC(=O)C1Cn2c(nc3c(c2=O)C(C)(C)Cc2ccccc2-3)S1 (centres undefined)	-3	-11%	16µM*	-13%	-13%
CC(=O)c1c(N2CCCCC2)nc(=S)n(-c2ccccc2)c1C	-9	0%	5.8µM*	-1%	12µM*
COc1cccc(C(O)c2nc(-c3ccc(N(C)C)cc3)cs2)c1 (centres undefined)	28	-18%	16µM*	?	23µM*
COc1ccccc1Sc1nc(-c2ccccn2)ncc1OC	141	-9%	2.9µM*	?	10µM*
Nc1ccc(C(=O)n2c3ccccc3c3ccccc32)cc1	17	?	2.3µM*	0.92µM*	1.8µM*
CCC(C)NC(=O)CSc1nc2c(sc3ccccc32)c(=O)n1CCc1ccccc1 (centres undefined)	.	.	-28%	.	-22%
